Assay results published in PubChem BioAssay (Tox21).
Results filed as inconclusive are left out. Active and inactive are the calls of the source. Unless noted, calls follow the shape of the full dose curve.

Assays:
[1] = Nuclear factor erythroid 2-related factor 2/antioxidant responsive element (Nrf2/ARE) small molecule agonists: qHTS cell viability counter screen in human keratinocytes (AID 1919968; active = well fitted curve in the direction sought with a large enough effect in the repeat runs; an effect the other way counts as inactive or inconclusive; also: nearly all actives have a fitted effect of over 55% in size; also: potency is read from the fitted curve at half-maximal effect)
How it was run: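 Cytotoxicity was multiplexed with the Nrf2/ARE luciferase assay in the same wells. Stably transfected HaCaT keratinocytes were treated with test compounds for 23 h at 37 C. Cell viability was then measured by CellTiter-Fluor fluorescence.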

[2] = Nuclear factor erythroid 2-related factor 2/antioxidant responsive element (Nrf2/ARE) small molecule agonists: luciferase reporter gene qHTS assay in human keratinocytes (AID 1919969); also: nearly all actives have a fitted effect of over 35% in size; also: potency is read from the fitted curve at half-maximal effect
[3] = molecular target: Gonadotropin-releasing hormone receptor (Homo sapiens) (UniProt P30968); experiment: Human gonadotropin-releasing hormone receptor (GnRHR) small molecule agonists, calcium flux assay in GnRHR-HEK293 cells (AID 1920063); also: nearly all actives have a fitted effect of over 35% in size
Sequence of Gonadotropin-releasing hormone receptor (Homo sapiens) (P30968 whole entry, looked up): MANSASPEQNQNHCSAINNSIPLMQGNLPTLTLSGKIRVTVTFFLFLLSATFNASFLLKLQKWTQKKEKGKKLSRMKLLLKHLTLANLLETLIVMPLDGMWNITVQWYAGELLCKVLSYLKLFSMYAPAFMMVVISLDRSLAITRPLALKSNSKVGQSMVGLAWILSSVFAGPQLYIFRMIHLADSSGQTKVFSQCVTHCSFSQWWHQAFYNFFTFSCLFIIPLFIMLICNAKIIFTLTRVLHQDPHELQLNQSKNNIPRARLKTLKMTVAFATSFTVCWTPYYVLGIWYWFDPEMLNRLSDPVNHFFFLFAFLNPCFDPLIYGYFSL
How it was run: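 Agonist activity was measured as intracellular calcium flux in HEK293 cells engineered to stably express human GnRHR. After dye loading for 1 hour at 37 C, compounds in DMSO were added and fluorescence was followed for 3 minutes.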

[4] = molecular target: KiSS-1 receptor (Homo sapiens) (UniProt Q969F8); experiment: Human kisspeptin (KISS1R) small molecule agonists, calcium flux assay in KISS1R-HEK293 cells (AID 1920064; active = well fitted curve in the direction sought with a large enough effect in the repeat runs; an effect the other way counts as inactive or inconclusive)
Sequence of KiSS-1 receptor (Homo sapiens) (Q969F8 whole entry, looked up): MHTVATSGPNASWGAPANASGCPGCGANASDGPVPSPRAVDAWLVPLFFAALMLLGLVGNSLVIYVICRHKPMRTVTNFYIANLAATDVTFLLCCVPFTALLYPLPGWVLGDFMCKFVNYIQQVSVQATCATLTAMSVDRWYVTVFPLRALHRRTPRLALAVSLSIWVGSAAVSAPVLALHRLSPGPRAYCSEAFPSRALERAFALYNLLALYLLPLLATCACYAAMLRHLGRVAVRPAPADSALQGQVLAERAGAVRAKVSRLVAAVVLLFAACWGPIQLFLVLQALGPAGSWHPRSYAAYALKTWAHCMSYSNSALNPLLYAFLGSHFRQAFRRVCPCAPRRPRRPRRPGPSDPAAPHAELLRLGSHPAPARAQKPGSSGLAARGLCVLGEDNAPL
How it was run: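 Agonist activity is monitored as intracellular calcium rise in engineered HEK293 cells carrying human KISS1R. Cells are dye-loaded for 1 h at 37 C before compound addition, and fluorescence is recorded for 3 min.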

[5] = G protein-coupled receptor (GPCR) small molecule agonists, calcium flux assay: HEK293 wild type cell line counter screen (AID 1920065)
How it was run: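 Seed cells, incubate 18 h (37 C, 5% CO2); add calcium dye, 1 h at 37 C; pin-transfer compounds, ATP control or DMSO; read fluorescence 480/540 nm each second for 3 min.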

[6] = p53 small molecule agonists, cell-based qHTS assay with human liver microsomes (AID 1963577);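 also: p53 response element beta-lactamase reporter cells with liver microsomes plus NADPH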
How it was run: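 16 h, 37 C exposure of p53RE-bla cells to compounds with human liver microsomes and NADPH (0.5 mg/mL final each); detection via LiveBLAzer mixture, 2 h dark at room temperature.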

[7] = p53 small molecule agonists, cell-based qHTS assay with rat liver microsomes (AID 1963578)
How it was run: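 With rat liver microsomes and NADPH present (0.5 mg/mL final each), p53RE-bla cells are treated with compound for 16 h at 37 C. LiveBLAzer detection mixture is then applied for 2 h at room temperature in the dark.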

[8] = p53 small molecule agonists, cell-based qHTS assay with human liver microsomes: qHTS cell viability counter screen (AID 1963579); also: nearly all actives have a fitted effect of over 45% in size; also: potency is read from the fitted curve at half-maximal effect
How it was run: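 In this multiplexed counter screen, the reporter plates were subsequently treated with CellTiter-Glo so that cell viability, reflected by luminescence, could be recorded for p53RE-bla cells dosed 16 h with compounds under microsomal activation (HLM and NADPH).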

[9] = p53 small molecule agonists, cell-based qHTS assay with rat liver microsomes: qHTS cell viability counter screen (AID 1963580); also: nearly all actives have a fitted effect of over 45% in size; also: potency is read from the fitted curve at half-maximal effect
How it was run: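 After the beta-lactamase ratio was read, CellTiter-Glo was added to the same wells and luminescence measured at 30 min; cells had been treated 16 h at 37 C with compounds, rat liver microsomes and NADPH (0.5 mg/mL final each).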

[10] = p53 small molecule agonists, cell-based qHTS assay: qHTS cell viability counter screen (AID 1963581); also: nearly all actives have a fitted effect of over 45% in size; also: potency is read from the fitted curve at half-maximal effect
How it was run: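 Viability was counter-screened in parallel with the p53 agonist reporter by measuring intracellular ATP luminescence in the same HCT-116 p53RE-bla wells after 16 h compound treatment at 37 C.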

[11] = molecular target: 5-hydroxytryptamine receptor 2A (Homo sapiens) (UniProt P28223); experiment: 5-hydroxytryptamine receptor 2A (HTR2A) small molecule antagonists, cell-based qHTS assay (AID 1963586); also: nearly all actives have a fitted effect of over 45% in size; also: potency is read from the fitted curve at half-maximal effect
Sequence of 5-hydroxytryptamine receptor 2A (Homo sapiens) (P28223 whole entry, looked up): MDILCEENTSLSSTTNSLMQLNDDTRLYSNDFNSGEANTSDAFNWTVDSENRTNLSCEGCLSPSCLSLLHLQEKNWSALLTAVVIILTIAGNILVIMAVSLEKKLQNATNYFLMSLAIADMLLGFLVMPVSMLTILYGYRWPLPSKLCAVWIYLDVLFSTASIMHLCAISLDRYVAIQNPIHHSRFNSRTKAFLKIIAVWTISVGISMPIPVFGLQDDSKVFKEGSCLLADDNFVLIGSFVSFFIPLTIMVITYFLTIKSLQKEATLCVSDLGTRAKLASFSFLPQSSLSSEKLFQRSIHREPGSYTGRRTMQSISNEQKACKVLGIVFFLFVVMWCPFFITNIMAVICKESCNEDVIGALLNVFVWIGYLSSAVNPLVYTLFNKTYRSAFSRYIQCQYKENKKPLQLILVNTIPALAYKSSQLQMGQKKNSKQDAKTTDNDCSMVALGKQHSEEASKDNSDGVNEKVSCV
How it was run: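 CHO cells stably expressing human HTR2A were plated for 18 h at 37 C, then loaded with calcium dye for 1 h. Compounds were preincubated 5 min at room temperature before DOI (4 nM solution) was added. Kinetic fluorescence was read for 3 min.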

[12] = molecular target: 5-hydroxytryptamine receptor 2A (Homo sapiens) (UniProt P28223); experiment: 5-hydroxytryptamine receptor 2A (HTR2A) small molecule agonists, cell-based qHTS assay (AID 1963587); also: nearly all actives have a fitted effect of over 30% in size; also: potency is read from the fitted curve at half-maximal effect
How it was run: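 CHO cells stably expressing human HTR2A, plated 18 h, loaded with calcium dye 1 h at 37 C. Agonist mode: compounds added and intracellular calcium fluorescence recorded kinetically for 2 min at 1 sec intervals.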

[13] = molecular target: Muscarinic acetylcholine receptor M1 (Homo sapiens) (UniProt P11229); experiment: Cholinergic receptor muscarinic 1 (CHRM1) small molecule antagonists, cell-based qHTS assay (AID 1963588); also: nearly all actives have a fitted effect of over 40% in size
Sequence of Muscarinic acetylcholine receptor M1 (Homo sapiens) (P11229 whole entry, looked up): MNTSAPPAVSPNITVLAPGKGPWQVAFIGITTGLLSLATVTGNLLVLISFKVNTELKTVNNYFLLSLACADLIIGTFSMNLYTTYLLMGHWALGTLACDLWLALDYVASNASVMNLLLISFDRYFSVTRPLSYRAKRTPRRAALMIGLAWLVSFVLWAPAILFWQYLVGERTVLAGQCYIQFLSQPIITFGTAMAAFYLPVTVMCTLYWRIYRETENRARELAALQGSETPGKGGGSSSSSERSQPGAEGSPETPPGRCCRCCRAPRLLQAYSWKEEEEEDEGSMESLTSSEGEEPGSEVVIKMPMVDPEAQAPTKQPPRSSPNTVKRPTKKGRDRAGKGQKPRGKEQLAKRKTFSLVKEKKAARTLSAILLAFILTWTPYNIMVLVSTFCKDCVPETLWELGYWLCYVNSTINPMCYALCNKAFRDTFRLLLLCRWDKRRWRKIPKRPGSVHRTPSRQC
How it was run: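 Compounds were tested at 15 concentrations in three independent runs. Dye-loaded CHRM1-CHO cells were exposed 5 min at room temperature before stimulation by acetylcholine added at 50nM. Intracellular calcium was read kinetically on FDSS for 3 min.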

[14] = molecular target: Muscarinic acetylcholine receptor M1 (Homo sapiens) (UniProt P11229); experiment: Cholinergic receptor muscarinic 1 (CHRM1) small molecule agonists, cell-based qHTS assay (AID 1963589); also: nearly all actives have a fitted effect of over 35% in size
How it was run: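 Cells were plated and incubated 18 h at 37 C/5% CO2, loaded with calcium dye for 1 h at 37 C, then treated with compounds in DMSO. Fluorescence was recorded kinetically at 1 sec intervals.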

[15] = cAMP Responsive Elements (CRE) small molecule antagonists, cell-based qHTS assay (AID 1963591; active = well fitted inhibition curve with a large enough effect in the signal ratio in the repeat runs, not every such curve was filed as active; the % refers to the signal ratio)
How it was run: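 Cells (CRE-bla HEK 293T, DMEM with 10% dialyzed FBS and 25 mM HEPES) are seeded and incubated 18 h. Compounds are added with NKH477 agonist at 0.25 uM final for 3 h, then FRET substrate for 2 h.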

[16] = molecular target: Beta-2 adrenergic receptor (Homo sapiens) (UniProt P07550); experiment: Adrenergic beta2 receptor (ADRB2) small molecule antagonists, cell-based qHTS assay (AID 1963592); also: series mostly up to about 92 µM; nearly all actives have a fitted effect of over 50% in size
Sequence of Beta-2 adrenergic receptor (Homo sapiens) (P07550 whole entry, looked up): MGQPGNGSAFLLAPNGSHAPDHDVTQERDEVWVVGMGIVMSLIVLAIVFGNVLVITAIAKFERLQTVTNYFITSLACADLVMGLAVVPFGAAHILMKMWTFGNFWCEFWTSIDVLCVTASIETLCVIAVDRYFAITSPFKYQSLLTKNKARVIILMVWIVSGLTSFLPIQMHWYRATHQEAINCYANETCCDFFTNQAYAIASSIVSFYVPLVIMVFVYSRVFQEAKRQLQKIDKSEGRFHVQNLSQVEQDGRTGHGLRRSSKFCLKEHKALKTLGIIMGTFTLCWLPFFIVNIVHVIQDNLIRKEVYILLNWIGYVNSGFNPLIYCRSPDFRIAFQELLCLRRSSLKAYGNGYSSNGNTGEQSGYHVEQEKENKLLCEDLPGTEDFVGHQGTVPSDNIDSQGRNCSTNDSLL
How it was run: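 Assay format: CHO-ADRB2 cells, 18-20hr seeding at 37C/5% CO2, then compound plus 1nM isoproterenol agonist mix for 0.5hr RT. Homogeneous time-resolved fluorescence cAMP detection after 1hr, expressed as 665/615 nm ratio.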

[17] = molecular target: D(2) dopamine receptor (Homo sapiens) (UniProt P14416); experiment: Dopamine D2 receptor (DRD2) small molecule agonists, cell-based qHTS assay (AID 1963594); also: nearly all actives have a fitted effect of over 35% in size
Sequence of D(2) dopamine receptor (Homo sapiens) (P14416 whole entry, looked up): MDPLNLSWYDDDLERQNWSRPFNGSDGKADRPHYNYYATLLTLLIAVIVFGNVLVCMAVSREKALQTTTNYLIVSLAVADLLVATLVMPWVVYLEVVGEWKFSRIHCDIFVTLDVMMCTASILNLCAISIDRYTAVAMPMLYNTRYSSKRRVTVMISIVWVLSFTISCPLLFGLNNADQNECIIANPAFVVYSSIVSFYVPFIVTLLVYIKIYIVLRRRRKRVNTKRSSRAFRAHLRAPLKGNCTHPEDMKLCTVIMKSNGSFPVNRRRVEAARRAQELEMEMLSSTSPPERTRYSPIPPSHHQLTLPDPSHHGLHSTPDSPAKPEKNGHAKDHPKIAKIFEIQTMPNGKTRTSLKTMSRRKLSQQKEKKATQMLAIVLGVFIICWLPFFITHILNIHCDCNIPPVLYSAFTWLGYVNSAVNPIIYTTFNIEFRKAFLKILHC
How it was run: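 HEK293 cells stably expressing human DRD2, pre-treated with PDE inhibitor Ro20-1724 (0.1 mM final) and compound 10 min at room temperature, then stimulated with NKH477 (200nM […]) for 30 min. cAMP read by HTRF (665/620 nm).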

[18] = molecular target: D(2) dopamine receptor (Homo sapiens) (UniProt P14416); experiment: Dopamine D2 receptor (DRD2) small molecule antagonists, cell-based qHTS assay (AID 1963595; active = well fitted inhibition curve with a large enough effect in the signal ratio in the repeat runs, with a control signal flat; the % refers to the signal ratio)
How it was run: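 DRD2-HEK293; 0.1 mM Ro20-1724; cpd 10 min RT; NKH477 200 nM + quinpirole 12 nM, 30 min RT; HTRF cAMP (cAMP-d2/anti-cAMP cryptate), 665/620 nm ratio after 1 h.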

[19] = cAMP Responsive Elements (CRE) small molecule agonists, cell-based qHTS assay (AID 1963590)
How it was run: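 Cells carrying a CRE-driven beta-lactamase reporter (HEK 293T) are seeded, incubated overnight (18 h), and treated with test compounds for 3 h at 37 C; reporter activity is then detected with a FRET substrate after 2 h at room temperature.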

[20] = p53 small molecule agonists, cell-based qHTS assay (AID 1963582; active = well fitted activation curve with a large enough effect in the signal ratio in the repeat runs, not every such curve was filed as active; the % refers to the signal ratio)
How it was run: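 Cells carrying a p53-responsive bla reporter are treated with test compounds for 16 h at 37 C; beta-lactamase activity is then detected with LiveBLAzer B/G FRET substrate after 2 h at room temperature.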

Measured: Potency

CCC[CH2][Sn]([CH2]CCC)([O]C(C)=O)[O]C(C)=O
active: [1] 0.219 µM | [2] 0.0978 µM
not listed: [19] | [20]
inactive: all other assays above

CC(N)=S
not listed: [11] | [12] | [13] | [14] | [20]
inactive: all other assays above

CCc1ccc(C2CCNCC2)cc1
active: [11] 18.3 µM | [12] 8.49 µM
not listed: [10] | [18]
inactive: all other assays above

N#Cc1sc2c(=O)c3ccccc3c(=O)c=2sc1C#N
active: [1] 6.11 µM | [2] 2.17 µM | [8] 5.13 µM | [9] 16.2 µM | [10] 4.08 µM
not listed: [11] | [15] | [19] | [20]
inactive: all other assays above
